In all, about 220,000 compounds went through this assay and about 8,200 (3.7%) were called active. For the sample, actives were picked, then their nearest neighbours and some compounds at random. A number with no mark means an inactive call.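 How the source made its calls: active means compounds that reduced the stress-induced luciferase reporter signal by more than about 70% of percent inhibition (limit read from the data); inactive means the rest.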
Assay: blockers of ER-stress CHOP reporter expression – cell-based, unfolded protein response, luciferase reporter, primary screen (AID 2732);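 further: 0% = tunicamycin plus vehicle and 100% = wells without tunicamycin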
Conditions: CHO-K1 CHOP-promoter luciferase, tunicamycin-induced, 15-18 h; at 10 µM; active compounds read high

Row | Structure (SMILES) | inhibition
1 | O=S(=O)(c1ccccc1)c1nc(-c2ccccc2F)oc1NCc1cccnc1 | 4.16%
2 | COc1cccc(NC(=O)NCc2ccc(F)cc2)c1 | 5.22%
3 | CCC1C(C#N)=C(SC)NC2=C1C(=O)CC(C)(C)C2 (centres undefined) | 73.6% (active)
4 | O=S(=O)(c1cccc(-c2nnc3n2CCCCC3)c1)N1CCOCC1 | 7.35%
5 | COC(=O)c1cn(C(=O)c2ccc(Cl)cc2)c2ccccc12 | 9.55%
6 | Cc1ccc(NC(=O)/C(=C/c2ccc([N+](=O)[O-])cc2)NC(=O)c2ccccc2)cc1 | 104% (active)
7 | O=C(Nc1ccc(F)c(Cl)c1)C1CCN(S(=O)(=O)c2cccnc2)CC1 | 24.3%
8 | O=C(CCCN1C(=O)/C(=C/c2ccco2)SC1=S)Nc1ccccc1 | 32.2%
9 | O=C(C(Cl)Cl)N1CCN(c2ccccn2)CC1 | 23.1%
10 | CCOC(=O)c1c(NC(=S)Nc2ccccc2C)sc2c1CCC2 | 34.1%
11 | Cc1ccc(Nc2nc(N)nc(CSc3nnc(C)s3)n2)cc1 | -43.6%
12 | O=[N+]([O-])c1cccc2ncccc12 | 15.2%
13 | Cc1ccc2c(c1)nnc1nnc(SCC(=O)O)n12 | 3.13%
14 | CN(c1ccc(OCC(=O)NC2=NCCS2)cc1)S(=O)(=O)c1ccc(F)cc1 | -3.41%
15 | O=C(NCc1cccnc1)c1ccc(CS(=O)(=O)c2ccc(Br)cc2)o1 | 61.7%
16 | O=C(CN1CCN(Cc2ccccc2)CC1)NC(c1ccccc1)c1ccccc1 | -8.53%
17 | Cc1ccc(C2(C(F)(F)F)N=C3Sc4cc(C)cc(C)c4N3C(=O)N2)cc1 (centres undefined) | 76.7% (active)
18 | CCN(CC(=O)Nc1cccc(S(N)(=O)=O)c1)Cc1nc2ccccc2c(=O)[nH]1 | -6.72%
19 | O=C(Nc1ccccc1N1CCCCC1)c1cccc(F)c1 | 76% (active)
20 | CCC(C(=O)OCC(=O)Nc1c(Cl)cc(Cl)cc1Cl)c1ccccc1 (centres undefined) | 48.2%
21 | CSc1nc2sc3c(c2c(=O)[nH]1)CCc1ccccc1-3 | 106% (active)
22 | COc1ccccc1N1CCN(C(=O)c2ccc(S(=O)(=O)N3CCCCC3)cc2)CC1 | 10.2%
23 | Cc1cc(=O)[nH]c2nnnn12 | 8.36%
24 | CC(=O)Nc1ccc(/C(C)=N/NC(=O)CN(c2ccccc2Br)S(C)(=O)=O)cc1 | 91.8% (active)

Row | Structure (SMILES) | inhibition
25 | CCCCc1nc(NCc2ccccc2)c(C#N)c2c1CCCC2 | 54.3%
26 | CCc1nc2sc(C(=O)O)c(N)c2c2c1CCCC2 | 3.45%
27 | Cc1ccc2nc(-c3ccccc3)cc(C(=O)O)c2c1 | -1.51%
28 | COc1ccc(CCNC(=O)c2ccco2)cc1 | 14.1%
29 | Cc1cc(C)cc(OCc2nnc(SCC(=O)OC3CCCCC3)o2)c1 | 25.7%
30 | CCOC(=O)C1=C(C)NC(=O)NC1c1ccccc1 (centres undefined) | 5.41%
31 | C=CCNC(=O)c1ccc(C)c(Br)c1 | 24.2%
32 | Cc1cc(NC(=O)CSc2nc3c(cc2C#N)CCCCC3)no1 | -14.1%
33 | COc1ccc(N=Nc2ccc(O)c(P(=O)(c3ccccc3)c3ccccc3)c2)cc1 | 2.83%
34 | O=C(Nc1ccc2ccccc2c1)Nc1ccc2snnc2c1 | 79.2% (active)
35 | CCCC(=O)Nc1nnc(-c2ccccc2)o1 | 0.67%
36 | CCc1ccc2nc(Nc3ncc(C(C)=O)c(C)n3)nc(C)c2c1 | 1.13%
37 | O=C1[C@@H]2C(Cc3ccc(O)cc3)NC3(C(=O)Nc4ccc(F)cc43)[C@@H]2C(=O)N1c1ccc(F)cc1 (some centres undefined) | 27.9%
38 | C/C(Cc1ccccc1)=N\NC(=O)CNC(=O)c1ccc2c(c1)OCCO2 | 14.9%
39 | CCOC(=O)N1CCN(c2c(NCCN3CCN(c4ccccc4F)CC3)c(=O)c2=O)CC1 | 18.8%
40 | COc1cccc(CNC(=O)Cc2csc(Nc3nc(=S)[nH]c4ccccc34)n2)c1 | 49.7%
41 | COc1ccccc1C(c1nnnn1CC1CCCO1)N1CCN(c2ccccc2)CC1 (centres undefined) | -9.42%
42 | Nc1nnn(CC(=O)N/N=C/c2ccccc2)n1 | 9.73%
43 | COc1cc(/C=N/NC(=O)Nc2ccccc2)ccc1OCCOc1ccccc1C | 104% (active)
44 | C=C(C)COc1ccc(-c2n[nH]c(C)c2-c2ccccc2)c(O)c1 | 112% (active)
45 | CN(Cc1nc(-c2cnccn2)no1)Cc1n[nH]c2c1CCCCC2 | 0.16%
46 | CCOC(=O)c1sc(-c2cccc([N+](=O)[O-])c2)cc1N | 75.2% (active)
47 | CCc1c(C)sc(NC(=O)/C=C/c2ccc3c(c2)OCO3)c1C(=O)OC | 1.72%
48 | Cc1ccc(-c2nn(-c3ccccc3)cc2/C=C/C(=O)Nc2cccc(S(N)(=O)=O)c2)cc1 | 88.3% (active)

Row | Structure (SMILES) | inhibition
49 | CCCN(CCC)CC(O)COc1ccccc1C(=O)Nc1ccccc1 (centres undefined) | 16.4%
50 | COC(C[C@@H](O)[C@H](C)[C@H](O)COCc1ccccc1)OC | 0.72%
51 | Cc1ccc(-n2cnc3ncnc(-c4ccccc4)c32)cc1 | -3.5%
52 | O=c1c2ccccc2c(-c2ccc(F)cc2)nn1-c1ccc(C(F)(F)F)cc1 | 75.1% (active)
53 | Brc1ccc(-c2noc(-c3ccccc3)n2)o1 | 26.1%
54 | C=C(C)COc1ccc(-c2nc(N)ncc2-c2ccccc2OC)c(O)c1 | 7.39%
55 | CCCCCCCC(=O)NC(Nc1ccccc1OC)C(Cl)(Cl)Cl (centres undefined) | 87.9% (active)
56 | CCOc1ccc2nc(Cl)c(C3CC(c4ccccc4)=NN3C(=O)c3cccs3)cc2c1 (centres undefined) | 90.5% (active)
57 | COc1ccccc1-c1c(C#N)c(N)nc2c1CCC2 | -1.63%
58 | O=C(Cn1c(=O)n(Cc2ccco2)c(=O)c2ccccc21)NCC1CCCO1 (centres undefined) | 19%
59 | O=C(Nc1ccccc1)OCc1cn(-c2ccc(Cl)cc2)nn1 | -8.26%
60 | CSC1=NCCN1C(=O)Cc1cccc2ccccc12 | 13.7%
61 | COc1ccc(C(=O)O/N=C(\N)Cc2ccc(Cl)cc2Cl)cc1OC | 60.4%
62 | CC(C)Oc1ccc(CCC(=O)NNC(=S)NCc2ccccc2)cc1 | 6.72%
63 | CC(C)(O)C#Cc1ccc(C(=O)N2CCC(C(N)=O)(N3CCCCC3)CC2)cc1 | 20.2%
64 | COc1ccc(N2CCN(c3ccc([N+](=O)[O-])nc3)CC2)cc1 | 10.8%
65 | O=C(O)C1=C[C@H](c2cccs2)C[C@H](OCCCCO)O1 | -3.52%
66 | O=C(CSc1nnc(Nc2ccccc2)s1)Nc1cccnc1Cl | -4.1%
67 | NS(=O)(=O)c1ccc(NC(=O)COC(=O)c2cc3ccccc3oc2=O)cc1 | 5.84%
68 | Cc1ccc(S(=O)(=O)NC(=O)N2CCCN(Cc3ccc(F)cc3)CC2)cc1 | 9.07%
69 | CCN(CC)c1ccc(NC(=O)C2CCC(CNc3c(N4CCCC4)c(=O)c3=O)CC2)c(C)c1 (centres undefined) | -9.36%
70 | Cc1cc2ccccc2n1CCC(=O)O | 6.98%
71 | CN=C1C=C/C(=N/N=c2\ccn(O)cc2C)C=C1C | -15.3%
72 | Clc1ccc(Nc2nc(-c3cccs3)cs2)nc1 | 99.5% (active)

Row | Structure (SMILES) | inhibition
73 | O=C1CC(Cc2ccc(Cl)cc2)C(=O)N1c1cc(Cl)ccn1 (centres undefined) | 7.86%
74 | CC(=O)c1sc(NC(=O)c2ccc(C)cc2)nc1C | -2.78%
75 | CC1(C)CC(=O)C=C(Nc2ccccc2)C1 | 5.42%
76 | CCCCC(=O)Nc1ccc(C(=O)Nc2cc(C(F)(F)F)ccc2Cl)cc1 | 94.3% (active)
77 | O=C(c1ccccn1)c1ncc(C(F)(F)F)cc1Cl | 23.4%
78 | CC(CNS(=O)(=O)c1ccc(Br)cc1)CN(C)C (centres undefined) | 1.82%
79 | COc1ccc(C(=O)Nc2ccc(CN3CCOCC3)cc2)cc1 | -29.9%
80 | CC(C)CN(CC(C)C)CC(O)CN(c1ccccc1)S(=O)(=O)c1ccccc1[N+](=O)[O-] (centres undefined) | 6.94%
81 | Cc1ccc(NNC(=O)c2c(F)cccc2Cl)cc1Cl | 4.19%
82 | O=C(COC(=O)c1ccc[nH]c1=O)Nc1ccc2c(c1)OC(F)(F)O2 | -4.76%
83 | CCOc1c(Nc2cccc(Cl)c2)c(=O)c1=O | 18.3%
84 | Cc1ccc(S(=O)(=O)N(C)C)cc1NC(=O)c1n[nH]c(=O)c2ccccc12 | 2.56%
85 | COC(=O)c1ccc(C2C(Oc3ccccc3C)C(=O)N2CCc2ccc(OC)c(OC)c2)cc1 (centres undefined) | 18.6%
86 | O=C(O)C#Cc1cccc2ccccc12 | -1.61%
87 | CC(Oc1ccc(Cl)cc1)C(=O)OCC(=O)Nc1ncc(Cl)cc1Cl (centres undefined) | 2.69%
88 | O=C(O)C(F)(F)C(NCc1ccccc1)c1ccccc1 (centres undefined) | -11.7%
89 | Cc1ccc(N2C(=O)CN=C2Nc2nc(C)cc(C)n2)cc1 | 17%
90 | Cn1c(CSCC(=O)Nc2ccccc2)nnc1SCc1ccccc1 | -6.7%
91 | O=C(Nc1cc(C(F)(F)F)ccc1Cl)c1cc(C2CC2)on1 | 67%
92 | Fc1ccc(Nc2nnns2)cc1 | 3.88%
93 | Clc1ccc(C[n+]2cc(-c3ccccc3)n3c2CCC3)cc1 | 9.23%
94 | CC(C)=CCc1c(O)c(CC=C(C)C)c2occ(-c3ccc(O)cc3)c(=O)c2c1O | 104% (active)
